Source: PubChem (National Center for Advancing Translational Sciences (NCATS))
An excerpt weighted towards active compounds, which were near 6% of everything screened.
D1 PAM = enhances dopamine response at the human D1 receptor; AID 504651; potentiation, % at 10 µM; HEK293 TREx D1 cells, calcium flux, dopamine EC20 potentiation; P21728; 0.036% of 360,000 active; in the data active = potentiation above about 30%; also: 0% is about no effect
DRD3 antagonist = blocks the human D3 dopamine receptor. 2.5% of 360,000 active. max response, negative = inhibition, %. D3R cells, DiscoveRx beta-arrestin luminescence, antagonist mode; stronger effect = lower value. P35462; in the data active = max response below about -50%; inconclusive = no clear call, values can overlap the other calls; also: % is scaled to controls: 0 for no effect and ±100 for the full control effect
Target sequence (P35462 whole entry, looked up): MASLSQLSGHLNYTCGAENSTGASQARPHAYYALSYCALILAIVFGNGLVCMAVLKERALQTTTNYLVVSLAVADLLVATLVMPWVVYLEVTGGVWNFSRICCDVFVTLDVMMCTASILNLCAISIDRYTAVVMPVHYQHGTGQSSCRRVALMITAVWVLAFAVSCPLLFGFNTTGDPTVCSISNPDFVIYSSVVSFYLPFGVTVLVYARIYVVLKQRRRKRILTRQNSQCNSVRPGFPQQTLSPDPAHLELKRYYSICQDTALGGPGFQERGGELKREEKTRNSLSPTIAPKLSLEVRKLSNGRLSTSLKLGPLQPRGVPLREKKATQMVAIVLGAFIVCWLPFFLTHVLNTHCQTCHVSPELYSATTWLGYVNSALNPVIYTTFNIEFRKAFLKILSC
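Cells expressing the human receptor were seeded at 1500 cells/well, incubated overnight at 37 degrees C in 5% CO2, then exposed to library compounds with dopamine controls for 90 minutes at 37 degrees C before luminescent detection.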
DRD3 agonist = activates the human D3 dopamine receptor. P35462. D3R DiscoveRx beta-arrestin cells, luminescence, 90 min. max activation, %. 0.58% of 410,000 active; in the data active = max activation above about 30%; also: 0% is about no effect
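Cells at 1500/well, incubated overnight, then treated with pinned compounds (dopamine as control) for 90 min at 37 degrees C. DiscoveRx reagent added for 30 - 60 minutes at room temperature; luminescence read.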
D1 antagonist = antagonists of human D1 dopamine receptor; P21728; HEK293 TREx D1 cells, calcium flux, dopamine EC80; stronger effect = lower value; activity change, negative = inhibition, % at 10 µM; 3.2% of 360,000 active; AID 504652; in the data active = activity change below about -30%; also: % is scaled to controls: 0 for no effect and ±100 for the full control effect
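Antagonism measured as reduced calcium response to an EC80 dopamine addition following 180 s compound pre-read; cells were inducible HEK293 Trex D1 plated overnight at 30 C, read kinetically at 1 cycle/sec.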
D1 ag = activates the human D1 dopamine receptor. P21728. AID 504660. HEK293 T-REx D1 cells, calcium flux, agonist mode. 1% of 360,000 active. activation, % at 2 µM; in the data active = activation above about 30%; also: 0% is about no effect
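Inducible HEK293 T-REx D1 cells, force-coupled to calcium signalling, were plated at 4000 cells/well with tetracycline and held overnight at 30 C. After no-wash calcium dye loading, compound-evoked calcium rise over 180 s flagged agonists.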
The depositor's hits bear a star; ? = inconclusive; . = not tested or not shown.

SMILES	D1 PAM	DRD3 antagonist	DRD3 agonist	D1 antagonist	D1 ag
CC(C)(C)c1ccc(OCC(=O)NCC2(N3CCOCC3)CCCCC2)cc1	0	.	-13	-3	4
O=C1CC(c2ccc(Cl)cc2)c2cc3c(cc2N1)OCCO3 (stereo not drawn)	-1	.	-2	8	17
CCc1ccc(CNC(=O)CSCc2cnn(-c3ccccc3)c2-n2cccc2)cc1	-2	.	0	-3	29
CCN1CCN(c2sc(S(=O)(=O)CC)nc2S(=O)(=O)c2ccc(Cl)cc2)CC1	.	-105*	-4	.	.
Cc1c(C(=O)NCC(c2ccc(Cl)cc2)N2CCOCC2)oc2ccccc12 (stereo not drawn)	-1	.	2	-1	2
Cc1cc2c(n1-c1ccc(C(=O)NCCc3ccc(Cl)cc3)cc1)CCC(C)C2 (stereo not drawn)	-2	.	6	9	2
COc1ccc(CNC(=O)C2CCN(S(=O)(=O)c3ccc4c(c3)CCCN4C(C)=O)CC2)cc1	-1	.	6	7	0
CC(=O)Nc1ccc(Nc2c3c4c(cccc4n(C)c2=O)C(=O)c2ccccc2-3)cc1	15	8	-6	18	13
CC(=O)CC/C=C(\C)CC/C=C(\C)CC/C=C(\C)CCC=C(C)C	.	.	-5	.	.
Cc1cccc(N2CCN(C(=O)c3ccncc3)CC2)c1C	-1	16	46*	10	0
CC1CCN(CCOCCOc2ccc(Br)cc2Cl)CC1	-18	-75*	-57	-33*	13
Oc1ccccc1N1CCN(c2ncnc3scc(-c4ccc(F)cc4)c23)CC1	-5	37	7	2	0
CCCCCCOc1ccc(C(=N)N(CCCC)CCCC)c2ccccc12	.	.	12	.	.
CCOc1ccc(Cn2nnc(C(=O)NCCc3ccc(Cl)cc3)c2N)cc1	.	-19	-1	-37*	1
O=C(Nc1ccc(Cl)cc1)Nc1ccc(S(=O)(=O)Nc2ncccn2)cc1	3	?	-14	-60*	3
O=C(CCCn1nnnc1CN1CCOCC1)N1CCC(c2ccccc2F)C1 (stereo not drawn)	1	10	-2	10	4
Cc1ccc(CN2CCC(c3cc(-c4ccc(Cl)cc4)n[nH]3)CC2)cc1	-8	-91*	-8	-13	14
Cc1cc(C)n2nc(CNC(=O)c3ccc(Cl)cc3)nc2n1	-1	.	-21	6	2
O=C(COc1ccccc1F)N1CCc2ccccc2C1	-1	11	1	-58*	1
CC(NC(=O)c1cc2cc(F)ccc2[nH]1)c1ccccc1 (stereo not drawn)	-16	-11	-15	-55*	17
CCOC(=O)c1sc(NC(=O)c2cccc(S(=O)(=O)N3CCc4ccccc43)c2)c(C#N)c1C	-11	5	-1	-32*	20
CCOC(=O)c1c(C)[nH]c(C)c1S(=O)(=O)N1CCCC(C(=O)NCc2cccc(C)c2)C1 (stereo not drawn)	6	.	3	-4	1
CC1(C)SC(=S)N(/N=C/c2ccc(O)cc2)C1N(O)C(=O)Nc1ccc([N+](=O)[O-])cc1 (stereo not drawn)	-4	-23	-22	22	4
COc1cccc(NC(=O)CSc2nccn2C2CCCC2)c1	0	.	6	-13	2
CCOC(=O)C(=CNc1ccc(NC2=NCC(C)(C)S2)cc1)C(=O)OCC	-3	104	52*	6	10
SMILES	D1 PAM	DRD3 antagonist	DRD3 agonist	D1 antagonist	D1 ag
COc1ccc(CC(O)CC2c3c(cc4c(c3OC)OCO4)CCN2C)cc1 (stereo not drawn)	-2	-69*	-20	9	3
CCN(CC)C(=O)[C@H]1CC(CC(=O)NCCCn2ccnc2)C(=O)N2CCc3c([nH]c4ccc(OC)cc34)[C@]12C (stereo partly drawn)	.	2	28	.	.
CCCNC(=S)N1CCN(c2nc(-c3ccc(C)cc3)cs2)CC1	-5	16	9	-35*	7
COc1ccccc1CNC(=O)C1(C)CCN1C(=O)C1(c2ccccc2)CC1 (stereo not drawn)	.	-58*	-3	.	.
Cn1c2ccccc2c2cnn(CC(=O)NCCCN3CCN(c4ccccc4F)CC3)c(=O)c21	-5	-90*	11	-63*	10
Fc1ccccc1C1c2cccn2CCN1C(=S)Nc1ccc(Br)cc1 (stereo not drawn)	-4	-64*	-21	-7	21
Cc1ccc2nc(N3CCN(C(=O)c4ccc(F)cc4)CC3)c(C#N)cc2c1	0	-5	7	-46*	-3
O=C(Nc1c(Cl)cccc1Cl)c1cccc2c1C(=O)N(C1CCCCC1)C2	6	.	3	-8	2
COc1ccc(N2CCN(C(=O)c3sc4nc5n(c(=O)c4c3C)CCC5)CC2)cc1	-2	.	2	0	1
COc1ccc(CNC(=O)c2ccc(Cn3c(=O)c4cccn4c4cccnc43)cc2)cc1OC	-2	.	2	5	1
CC(=O)Nc1ccc(S(=O)(=O)NCCc2csc3nc(-c4ccc(Cl)cc4)nn23)cc1	1	.	5	.	3
COc1ccccc1N1CCN(C(=O)c2cnc(N3CCCCC3)c3ccccc23)CC1	-2	.	-9	24	1
N#C/C(=C/c1ccc(N2CCCCCC2)o1)c1ccc(F)cc1	.	?	-8	.	.
O=C(Nc1ccccc1)c1cc(N2CCOCC2)nc2ccccc12	0	31	2	-55*	1
COc1ccc(-n2c(C)cc(/C=C/c3nc(O)c([N+](=O)[O-])c(=O)[nH]3)c2C)cc1	-4	-6	5	-54*	1
CCCCn1c(NC(=O)c2ccccc2)c(C#N)c2nc3ccccc3nc21	-1	47	13	-4	35*
C=CCn1c(SCC(=O)Nc2ccc(OC)cc2)nnc1-c1cnccn1	32*	1	4	-9	1
Cc1ccc(C)c(N2CCN(C(=O)CCc3nnc4n(C)c(=O)c5ccccc5n34)CC2)c1	-2	.	7	-7	-1
C[C@H](NC(=O)c1ccccc1Cl)C(=O)OCC(=O)NNC(=O)c1cccs1	2	-55*	-15	6	6
CCS(=O)(=O)N1CCN(C(=O)c2cccnc2)CC1	-3	27	3	30	4
Cn1c(Cn2c(=O)sc3ccccc32)nnc1SCC(=O)NCc1ccccc1	-1	-63*	-9	-2	2
CN(Cc1ccccc1)Cc1cc(=O)oc2ccccc12	.	0	-6	.	.
Nc1ccc2c(c1)N1CCN=C1S2	-6	-64*	-2	-9	1
COc1cccc(C(=O)NC2CC3CCCC(C2)N3CC(=O)Nc2ccccc2C(F)(F)F)c1 (stereo not drawn)	2	-15	-11	-3	4
Cc1cccc(CNC(=O)C2CCN(c3nc4ccc(Cl)cc4[nH]3)CC2)c1	-1	.	5	11	42*
CCn1cc(CNC(=O)c2ccc(OC3CCN(Cc4ccccn4)CC3)cc2)cn1	-5	-5	-4	0	2
COc1ccc(C(CNC(=O)c2oc3cc(C)c(C)cc3c2C)N2CCCCC2)cc1 (stereo not drawn)	6	?	-17	9	1
CCCC(O)c1nc2ccccc2n1CCCCOc1ccc(OC)cc1 (stereo not drawn)	0	.	0	-1	0
O=C(c1ccc(NS(=O)(=O)c2ccccc2)cc1)N1CCCC1	-1	21	-4	-20	2
